The values that follow come from paper PMC7862700, “An all-to-all approach to the identification of sequence-specific readers for epigenetic DNA modifications on cytosine”.

What all share (experiment): DAPPL (digital affinity profiling via proximity ligation, sequencing); 10 mM Tris-HCl pH 7.5, 50 mM NaCl, 1 mM DTT, 4% glycerol, room temperature, 30 min; GST-TFs on glutathione beads, 16-mer random dsDNA library, 0.1% formaldehyde crosslink after washing; high values mean tight binding
Settings in all cases: protein: recombinant; tags: N-terminal GST; dsDNA, one strand shown

One test has as its target T1, ERG (Homo sapiens, UniProt P11308 1-479).
T1 sequence: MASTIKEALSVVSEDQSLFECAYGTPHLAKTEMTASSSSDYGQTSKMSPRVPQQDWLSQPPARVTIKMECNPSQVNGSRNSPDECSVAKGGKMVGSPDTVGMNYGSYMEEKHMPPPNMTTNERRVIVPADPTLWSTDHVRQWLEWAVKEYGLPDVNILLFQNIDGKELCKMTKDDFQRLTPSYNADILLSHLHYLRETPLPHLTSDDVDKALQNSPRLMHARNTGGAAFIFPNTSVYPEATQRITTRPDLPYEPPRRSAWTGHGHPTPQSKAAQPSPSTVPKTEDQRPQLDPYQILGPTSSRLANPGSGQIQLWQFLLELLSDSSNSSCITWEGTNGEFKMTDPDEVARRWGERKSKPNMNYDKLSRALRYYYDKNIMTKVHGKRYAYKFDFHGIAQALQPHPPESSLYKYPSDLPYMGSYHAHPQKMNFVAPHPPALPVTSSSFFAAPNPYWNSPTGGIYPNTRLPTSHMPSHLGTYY
Summed up:
(§1)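 Beads coated with glutathione captured GST-fused human transcription factors that had been expressed in yeast, and the factors were then given DNA barcodes and pooled with a tag-only sample. The pools were incubated with 200 nmole of a random double-stranded 16-mer DNA library in Tris/NaCl/DTT/glycerol buffer for 30 min at room temperature, washed, crosslinked with 0.1% formaldehyde and proximity-ligated with BsaI/T4 ligase at 37 °C for 1 h. PCR amplification and Illumina NextSeq500 sequencing came last. Binding signal is each hexamer's read frequency for a factor divided by its frequency for the tag-only sample.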

Another test addresses ELF1 (Homo sapiens, UniProt P32519 1-619). The essentials: as §1
The next test deals with T2, EHF (Homo sapiens, UniProt Q9NZC4 1-300).
T2 sequence: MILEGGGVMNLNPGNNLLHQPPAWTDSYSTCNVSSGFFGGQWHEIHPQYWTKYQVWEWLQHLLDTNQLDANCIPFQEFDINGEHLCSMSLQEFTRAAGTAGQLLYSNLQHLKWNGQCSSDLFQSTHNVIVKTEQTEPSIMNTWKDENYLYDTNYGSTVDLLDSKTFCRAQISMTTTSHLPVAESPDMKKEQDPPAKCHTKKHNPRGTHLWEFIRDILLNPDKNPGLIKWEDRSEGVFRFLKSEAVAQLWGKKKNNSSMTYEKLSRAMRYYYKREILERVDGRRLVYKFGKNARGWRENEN
The essentials:
as §1

The target of the next test is ETV5 (Homo sapiens, UniProt P41161 1-510). Summed up: as §1
The target in another test is T3, ELK4 (Homo sapiens, UniProt P28324-2 1-405).
T3 sequence: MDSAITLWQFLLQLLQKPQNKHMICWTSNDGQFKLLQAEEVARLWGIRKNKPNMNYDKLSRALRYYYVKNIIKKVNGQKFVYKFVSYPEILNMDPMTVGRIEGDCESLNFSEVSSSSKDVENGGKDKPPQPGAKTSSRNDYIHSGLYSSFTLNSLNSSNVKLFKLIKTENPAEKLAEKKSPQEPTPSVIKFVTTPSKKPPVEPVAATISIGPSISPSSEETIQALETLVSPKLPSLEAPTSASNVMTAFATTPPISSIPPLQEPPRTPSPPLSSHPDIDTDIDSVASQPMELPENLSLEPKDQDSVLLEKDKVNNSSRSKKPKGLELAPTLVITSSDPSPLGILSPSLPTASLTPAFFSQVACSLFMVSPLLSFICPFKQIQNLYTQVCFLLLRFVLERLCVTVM
The essentials:
as §1

The next test concerns the target T4, ETV2 (Homo sapiens, UniProt O00321 1-342).
T4 sequence: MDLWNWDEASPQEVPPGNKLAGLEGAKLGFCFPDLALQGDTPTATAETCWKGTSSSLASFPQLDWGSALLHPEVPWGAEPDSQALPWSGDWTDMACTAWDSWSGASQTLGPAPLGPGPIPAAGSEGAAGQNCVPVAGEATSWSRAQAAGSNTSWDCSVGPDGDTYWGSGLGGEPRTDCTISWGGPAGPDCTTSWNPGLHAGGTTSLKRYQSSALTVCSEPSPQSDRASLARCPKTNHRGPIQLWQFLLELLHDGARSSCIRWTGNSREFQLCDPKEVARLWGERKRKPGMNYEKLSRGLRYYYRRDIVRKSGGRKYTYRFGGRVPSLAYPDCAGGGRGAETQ
Summed up: as §1

The target in another test is T5, ERF (Homo sapiens, UniProt P50548 1-548).
T5 sequence: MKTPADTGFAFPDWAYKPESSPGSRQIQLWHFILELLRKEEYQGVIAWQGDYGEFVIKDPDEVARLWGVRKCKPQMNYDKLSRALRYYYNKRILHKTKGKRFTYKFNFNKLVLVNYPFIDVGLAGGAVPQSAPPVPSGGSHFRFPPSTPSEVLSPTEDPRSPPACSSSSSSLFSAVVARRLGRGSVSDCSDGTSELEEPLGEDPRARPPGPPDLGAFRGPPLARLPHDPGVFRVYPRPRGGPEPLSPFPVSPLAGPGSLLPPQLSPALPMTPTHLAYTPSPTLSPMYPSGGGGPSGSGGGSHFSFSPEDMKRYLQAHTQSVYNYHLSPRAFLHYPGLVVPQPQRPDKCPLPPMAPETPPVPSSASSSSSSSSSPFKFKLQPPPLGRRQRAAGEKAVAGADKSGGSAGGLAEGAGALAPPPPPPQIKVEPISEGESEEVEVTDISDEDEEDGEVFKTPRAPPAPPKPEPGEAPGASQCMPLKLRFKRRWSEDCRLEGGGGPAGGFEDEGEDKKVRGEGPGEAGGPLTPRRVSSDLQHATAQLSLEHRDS
Summed up: as §1

Another test has as its target T6, ETV3L (Homo sapiens, UniProt Q6ZN32 1-361).
T6 sequence: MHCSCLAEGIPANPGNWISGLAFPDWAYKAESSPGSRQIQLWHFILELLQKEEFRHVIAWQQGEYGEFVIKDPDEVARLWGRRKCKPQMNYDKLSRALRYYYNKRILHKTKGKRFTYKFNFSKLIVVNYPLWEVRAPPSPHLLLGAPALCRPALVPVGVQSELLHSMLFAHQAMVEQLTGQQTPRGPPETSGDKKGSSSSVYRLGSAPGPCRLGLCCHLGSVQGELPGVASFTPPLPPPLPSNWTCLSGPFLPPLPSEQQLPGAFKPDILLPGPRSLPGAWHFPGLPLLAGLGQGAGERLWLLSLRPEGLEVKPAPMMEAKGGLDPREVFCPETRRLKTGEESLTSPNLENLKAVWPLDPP
Summed up:
as §1

The next test concerns the target T7, ETS2 (Homo sapiens, UniProt P15036 1-469).
T7 sequence: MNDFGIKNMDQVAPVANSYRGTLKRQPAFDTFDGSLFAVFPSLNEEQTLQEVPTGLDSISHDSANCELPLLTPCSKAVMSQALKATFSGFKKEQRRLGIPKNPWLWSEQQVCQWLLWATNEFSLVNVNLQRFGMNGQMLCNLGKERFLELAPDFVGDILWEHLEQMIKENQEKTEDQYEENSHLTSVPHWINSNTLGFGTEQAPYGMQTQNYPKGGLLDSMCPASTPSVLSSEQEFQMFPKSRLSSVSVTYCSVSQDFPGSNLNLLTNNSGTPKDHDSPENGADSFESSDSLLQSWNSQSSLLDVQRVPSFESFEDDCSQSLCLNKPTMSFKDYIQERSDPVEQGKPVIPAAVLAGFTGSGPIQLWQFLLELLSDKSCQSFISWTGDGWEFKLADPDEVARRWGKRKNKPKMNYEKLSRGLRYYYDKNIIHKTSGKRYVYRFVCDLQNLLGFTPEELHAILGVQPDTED
Summed up: as §1

The target in another test is T8, ETV7 (Homo sapiens, UniProt Q9Y603 1-341).
T8 sequence: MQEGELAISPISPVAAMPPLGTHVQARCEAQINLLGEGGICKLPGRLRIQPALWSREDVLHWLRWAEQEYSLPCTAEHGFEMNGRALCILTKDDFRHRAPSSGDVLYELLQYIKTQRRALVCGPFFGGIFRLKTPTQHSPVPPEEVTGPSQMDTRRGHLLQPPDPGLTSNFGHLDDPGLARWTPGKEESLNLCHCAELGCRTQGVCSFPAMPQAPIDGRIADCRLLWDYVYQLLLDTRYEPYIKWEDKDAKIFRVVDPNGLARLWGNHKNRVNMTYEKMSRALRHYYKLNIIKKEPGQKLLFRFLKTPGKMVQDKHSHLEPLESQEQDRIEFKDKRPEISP
Summed up: as §1

The next test has as its target T9, ETV3 (Homo sapiens, UniProt P41162-2 1-143).
T9 sequence: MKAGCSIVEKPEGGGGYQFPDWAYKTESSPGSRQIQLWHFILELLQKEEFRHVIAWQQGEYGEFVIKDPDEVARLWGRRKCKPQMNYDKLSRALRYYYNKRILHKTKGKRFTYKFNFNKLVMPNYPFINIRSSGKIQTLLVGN
Summed up: as §1

The target of another test is ETV6 (Homo sapiens, UniProt P41212 1-452). The essentials:
as §1

The target of a further test is T10, ELK1 (Homo sapiens, UniProt P19419 1-428).
T10 sequence: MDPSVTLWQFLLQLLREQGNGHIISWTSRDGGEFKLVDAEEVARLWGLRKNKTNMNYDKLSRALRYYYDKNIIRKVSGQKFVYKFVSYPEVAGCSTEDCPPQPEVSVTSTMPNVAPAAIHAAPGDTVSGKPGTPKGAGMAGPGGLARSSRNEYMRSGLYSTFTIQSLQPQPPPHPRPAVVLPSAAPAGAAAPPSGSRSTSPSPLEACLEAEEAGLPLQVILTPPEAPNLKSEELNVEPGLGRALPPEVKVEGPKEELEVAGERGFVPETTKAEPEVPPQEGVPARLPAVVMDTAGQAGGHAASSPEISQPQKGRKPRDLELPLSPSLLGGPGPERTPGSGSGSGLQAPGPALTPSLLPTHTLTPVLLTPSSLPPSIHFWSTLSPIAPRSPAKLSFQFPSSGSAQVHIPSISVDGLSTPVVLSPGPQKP
Summed up:
as §1

The next test concerns the target ETV1 (Homo sapiens, UniProt P50549 1-477). The essentials: as §1
For the next test, the target named is T11, SPDEF (Homo sapiens, UniProt O95238 1-335).
T11 sequence: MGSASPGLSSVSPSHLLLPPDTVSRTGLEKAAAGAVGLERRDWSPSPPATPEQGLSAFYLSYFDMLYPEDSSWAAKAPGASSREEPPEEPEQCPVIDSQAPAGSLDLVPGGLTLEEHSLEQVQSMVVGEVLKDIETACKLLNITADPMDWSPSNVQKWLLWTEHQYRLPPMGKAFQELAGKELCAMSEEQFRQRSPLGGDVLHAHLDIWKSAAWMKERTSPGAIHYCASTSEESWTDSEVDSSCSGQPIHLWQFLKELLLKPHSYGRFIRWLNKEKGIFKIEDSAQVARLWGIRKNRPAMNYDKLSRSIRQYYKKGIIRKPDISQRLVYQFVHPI
Summed up: as §1

ELF1, sequence (P32519 whole entry): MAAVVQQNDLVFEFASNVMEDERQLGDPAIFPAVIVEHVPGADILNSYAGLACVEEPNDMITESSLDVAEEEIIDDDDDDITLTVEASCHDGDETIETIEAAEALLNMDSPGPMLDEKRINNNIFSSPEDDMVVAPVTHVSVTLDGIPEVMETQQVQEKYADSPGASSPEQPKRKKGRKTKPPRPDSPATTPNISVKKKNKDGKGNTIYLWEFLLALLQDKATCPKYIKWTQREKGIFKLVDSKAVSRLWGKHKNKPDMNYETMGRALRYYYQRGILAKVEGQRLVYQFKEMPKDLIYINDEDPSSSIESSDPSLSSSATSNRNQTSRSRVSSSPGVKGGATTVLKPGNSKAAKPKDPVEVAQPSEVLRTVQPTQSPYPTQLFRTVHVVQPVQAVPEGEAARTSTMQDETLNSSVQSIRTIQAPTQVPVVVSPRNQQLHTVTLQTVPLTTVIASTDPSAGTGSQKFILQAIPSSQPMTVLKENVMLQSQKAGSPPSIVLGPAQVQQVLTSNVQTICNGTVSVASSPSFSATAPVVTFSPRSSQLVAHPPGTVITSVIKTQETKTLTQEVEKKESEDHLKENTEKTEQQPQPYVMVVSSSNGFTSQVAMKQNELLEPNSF
ETV5, sequence (P41161 whole entry): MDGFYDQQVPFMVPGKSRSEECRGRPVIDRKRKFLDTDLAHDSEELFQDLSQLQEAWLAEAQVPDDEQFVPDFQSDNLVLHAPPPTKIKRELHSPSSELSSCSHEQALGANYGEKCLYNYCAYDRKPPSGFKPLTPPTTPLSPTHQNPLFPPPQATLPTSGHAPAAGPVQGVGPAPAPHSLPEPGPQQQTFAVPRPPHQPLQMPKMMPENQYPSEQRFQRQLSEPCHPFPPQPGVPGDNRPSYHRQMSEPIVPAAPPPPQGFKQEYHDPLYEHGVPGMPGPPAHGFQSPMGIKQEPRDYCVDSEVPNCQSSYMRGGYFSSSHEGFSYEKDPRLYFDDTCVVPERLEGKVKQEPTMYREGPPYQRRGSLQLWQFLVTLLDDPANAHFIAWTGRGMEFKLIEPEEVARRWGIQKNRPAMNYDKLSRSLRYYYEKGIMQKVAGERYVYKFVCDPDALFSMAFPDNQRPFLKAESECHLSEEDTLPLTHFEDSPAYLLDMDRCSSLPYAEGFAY
ETV6, sequence (P41212 whole entry): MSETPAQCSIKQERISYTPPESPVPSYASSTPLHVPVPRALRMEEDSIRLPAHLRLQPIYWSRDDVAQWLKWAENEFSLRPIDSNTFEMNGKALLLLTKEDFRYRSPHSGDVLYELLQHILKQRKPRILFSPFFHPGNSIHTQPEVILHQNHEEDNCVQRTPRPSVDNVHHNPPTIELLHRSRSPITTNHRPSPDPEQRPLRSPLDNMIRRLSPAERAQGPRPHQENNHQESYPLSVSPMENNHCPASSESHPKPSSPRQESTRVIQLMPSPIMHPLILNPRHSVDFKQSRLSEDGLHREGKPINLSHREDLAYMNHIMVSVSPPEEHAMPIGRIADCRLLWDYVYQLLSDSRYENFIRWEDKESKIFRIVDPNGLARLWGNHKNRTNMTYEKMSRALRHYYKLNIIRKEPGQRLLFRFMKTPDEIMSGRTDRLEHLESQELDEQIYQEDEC
ETV1, sequence (P50549 whole entry): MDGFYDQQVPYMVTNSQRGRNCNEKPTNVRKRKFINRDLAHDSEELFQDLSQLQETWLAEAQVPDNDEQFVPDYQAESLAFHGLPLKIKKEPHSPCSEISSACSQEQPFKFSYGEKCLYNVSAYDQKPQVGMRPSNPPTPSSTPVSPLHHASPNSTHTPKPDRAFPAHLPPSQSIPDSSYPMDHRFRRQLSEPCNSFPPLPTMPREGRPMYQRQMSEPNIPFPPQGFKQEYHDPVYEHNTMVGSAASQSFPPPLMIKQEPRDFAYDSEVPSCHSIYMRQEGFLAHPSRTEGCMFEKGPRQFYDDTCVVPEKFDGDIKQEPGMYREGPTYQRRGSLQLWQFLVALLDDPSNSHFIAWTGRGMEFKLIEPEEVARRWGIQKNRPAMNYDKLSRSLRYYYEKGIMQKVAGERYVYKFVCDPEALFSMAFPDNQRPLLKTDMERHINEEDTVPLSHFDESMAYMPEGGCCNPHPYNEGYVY

As to TCAAGC, the binding signal in the test with ERG was 1.01 fold enrichment (6-mer frequency, TF over GST control); with ELF1, 1 fold enrichment (6-mer frequency, TF over GST control); with EHF, 1.01 fold enrichment (6-mer frequency, TF over GST control); with ETV5, 1.02 fold enrichment (6-mer frequency, TF over GST control); in the test with ELK4, 1.01 fold enrichment (6-mer frequency, TF over GST control); with ETV2 it was 1.09 fold enrichment (6-mer frequency, TF over GST control). Also, the binding signal was 1.06 fold enrichment (6-mer frequency, TF over GST control) with ERF; 1.08 fold enrichment (6-mer frequency, TF over GST control) with ETV3L; 1 fold enrichment (6-mer frequency, TF over GST control) with ETS2; 1.04 fold enrichment (6-mer frequency, TF over GST control) with ETV7; 1.08 fold enrichment (6-mer frequency, TF over GST control) with ETV3; 1.03 fold enrichment (6-mer frequency, TF over GST control) in the test with ETV6.
ACGGTA: the binding signal with ELK1 was 1.03 fold enrichment (6-mer frequency, TF over GST control); with ELF1, 1.01 fold enrichment (6-mer frequency, TF over GST control); with ETV5, 1.04 fold enrichment (6-mer frequency, TF over GST control); with ELK4 it was 1.02 fold enrichment (6-mer frequency, TF over GST control); with ETV2 it was 1.03 fold enrichment (6-mer frequency, TF over GST control); with ETV1, 1.01 fold enrichment (6-mer frequency, TF over GST control). Further, the binding signal is 1.09 fold enrichment (6-mer frequency, TF over GST control) with ERF and 1.05 fold enrichment (6-mer frequency, TF over GST control) in the test with SPDEF.
